Assay results reported in PubChem BioAssay AID1259240 (Keith Lab, Institute of Cancer Science, University of …, 2017).
Calls of active or inactive are those of the source. No stated cut-off is given here; in the data, active means fold change mostly below about -2 (no sharp cut-off); inactive means mostly above about -1.8.

assay: modulation of TERT promoter-driven luciferase – cell-based, luciferase reporter, human, primary screen (AID 1259240); details: A2780 TERT promoter luciferase reporter, 16 h; at 20 µM, fold versus average of vehicle-only wells

Row | Structure (SMILES) | fold change | outcome
1 | COC(=O)c1cc(NS(=O)(=O)c2cccc3cccnc23)cc(C(=O)OC)c1 | -1.91 (inactive) | 
2 | O=C(Nc1cccc(F)c1)C1CCCN(S(=O)(=O)c2cnc[nH]2)C1 (stereo not given) | 1.26 (inactive) | 
3 | CCCN1C(=O)C2(/C(=C(/O)c3ccc(C)cc3)C(=O)C(=O)N2CCOC)c2ccccc21 (stereo not given) | 1.26 (inactive) | 
4 | Cc1ccc(C)c(N2CCN(C(=O)CCCc3nnc4n5nc(C)nc5c5ccccc5n34)CC2)c1 | -1.04 (inactive) | 
5 | CCOC(=O)c1ccc(-c2c(C(F)(F)F)oc3cc(O)c(CC)cc3c2=O)o1 | -2.58 (active) | 
6 | CCOC(=O)c1cc2cc(Cl)ccc2oc1=O | 1.32 (inactive) | 
7 | COC(=O)c1ccc(C(=O)OC)c(NC2=NS(=O)(=O)c3ccccc32)c1 | 1.16 (inactive) | 
8 | CCCCNS(=O)(=O)c1ccc(C)c(-c2nnc3c4ccccc4c(C)nn23)c1 | -1.28 (inactive) | 
9 | CCN1C(=O)C2(/C(=C(/O)c3ccc(OC)cc3)C(=O)C(=O)N2CCOC)c2ccccc21 (stereo not given) | 1.29 (inactive) | 
10 | O=C(O)Cn1c(O)c(C2=c3ccccc3=NC2=O)sc1=S |  | inactive
11 | Cc1noc(C(=O)Nc2cccc(Cl)c2)c1Cl | 1.73 (inactive) | 
12 | CCC(CC)c1nnc(NC(=O)Cn2cnc3c2c(=O)n(C)c(=O)n3C)s1 | -1.36 (inactive) | 
13 | COc1ccc(NC(=O)Nc2ccc3snnc3c2)cc1OC | 1.08 (inactive) | 
14 | O=c1c2ccccc2[nH]c(=S)n1CCCN1CCc2ccccc2C1 | -2.32 (active) | 
15 | NC(=O)c1c(NC(=O)CN2C(=O)c3ccccc3S2(=O)=O)sc2c1CCCC2 | 1.23 (inactive) | 
16 | COc1ccc(OC)c(S(=O)(=O)c2cc3cc(OC)ccc3oc2=O)c1 | -1.77 (inactive) | 
17 | CCOC(=O)N1CCC(Nc2c(N3CCOCC3)c(=O)c2=O)CC1 | -1.09 (inactive) | 
18 | CC(C)Oc1ccc(-c2cc(C(F)(F)F)n3ncc(C#N)c3n2)cc1 | -2.17 (active) | 
19 | O=C(NC1CCCC1)c1ccc2nc(N3CCOCC3)sc2c1 | -1.15 (inactive) | 
20 | Cc1nc(SCc2cccc(C(F)(F)F)c2)c2c(=O)n(C)c(=O)n(C)c2n1 | 1.26 (inactive) | 

Row | Structure (SMILES) | fold change | outcome
21 | CCOC(=O)N1CCN(c2c(NC3CCCCCC3)c(=O)c2=O)CC1 | -1.07 (inactive) | 
22 | CCOc1ccc2c(c1)CN(Cc1ccc(Cl)cc1)CO2 | -1.71 (inactive) | 
23 | CCOC(=O)C1CCCN(c2c(NC3CCN(C(=O)OCC)CC3)c(=O)c2=O)C1 (stereo not given) | 1.19 (inactive) | 
24 | O=C(NCc1ccccc1Cl)c1c(-n2cccc2)sc2c1CCC2 | -1.05 (inactive) | 
25 | CN(Cc1ccccc1)C(=O)C1CCCN(S(=O)(=O)c2ccc3c(c2)oc(=O)n3C)C1 (stereo not given) | -1.14 (inactive) | 
26 | CN(C)CCN1C(=O)C(=O)/C(=C(\O)c2ccc(F)cc2)C12C(=O)N(C)c1ccccc12 (stereo not given) | -1.34 (inactive) | 
27 | CCN(CC)C(=O)Nc1ccc2snnc2c1 | -1.04 (inactive) | 
28 | O=C1CC(c2cc3c(cc2Cl)OCO3)c2cc3c(cc2N1)OCCO3 (stereo not given) | 1.12 (inactive) | 
29 | Cc1cccc(-c2nc3s/c(=C\c4ccc(F)cc4)c(=O)n3n2)c1 | -1.54 (inactive) | 
30 | Cc1cc(NC(=O)c2onc(C)c2Cl)n(-c2ccccc2)n1 | 1.18 (inactive) | 
31 | COc1cc(OC)cc(-c2cc(N3C(=O)Nc4ccccc4N3O)n[nH]2)c1 | -1.25 (inactive) | 
32 | Cc1cc(NC(=O)CSc2nnc(Cc3cc(=O)[nH]c(=O)[nH]3)n2-c2ccc(Cl)cc2)no1 | -1.22 (inactive) | 
33 | Cc1oc(-c2ccccc2F)nc1CSc1nc2ccncc2[nH]1 | -1.15 (inactive) | 
34 | CSc1nsc(SC)c1C(=O)NCCNS(=O)(=O)c1ccc(C)cc1 | -1.37 (inactive) | 
35 | CCOC(=O)C1=C(CS(=O)(=O)c2ccc(C)cc2)NC(=O)NC1c1ccc(OC)cc1OC (stereo not given) | -1.29 (inactive) | 
36 | Cc1cc(S(=O)(=O)n2nc(-c3cccc(F)c3)cc2N)ccc1F | -1.3 (inactive) | 
37 | Cc1ccc(NC(=O)CSc2nc3c(c(=O)[nH]2)CCC3)cc1F |  | inactive
38 | Cc1ccc(-c2cc(C(F)F)n3ncc(C(=O)N4CC(C)OC(C)C4)c3n2)cc1 (stereo not given) | -2.07 (active) | 
39 | COc1ccccc1/C=C/C=c1\sc2nc(-c3ccco3)nn2c1=O | 1.41 (inactive) | 
40 | COc1cccc(C(=O)Cn2c(=O)n(C3CCCC3)c(=O)c3cc(OC)c(OC)cc32)c1 | -1.38 (inactive) | 
